These results are taken from PubChem BioAssay (Tox21).

Inconclusive results are not listed. A number with no mark means an inactive call. The call rests on the fitted dose curve; in most records, active means well fitted cell-killing curve with a large enough effect in the repeat runs; inconclusive means weak or mixed curves, or effect the other way; inactive means flat fitted curve, though single readings scatter.
On the % scale 0 is the no-effect control and ±100 the full control effect.

This experiment can be described thus: qHTS assay to identify small molecule agonists of the TGF-beta/Smad signaling pathway - cell viability counter screen (AID 1346829). Further: top concentration of the series differs between compounds; nearly all actives have a fitted effect of over 45% in size. To be noted: SBE-bla HEK293T viability, CellTiter-Glo luminescence, 5 h; series mostly up to 76.8 µM; activity change, negative = cytotoxicity: at the top concentration. The text has this:
National Center for Advancing Translational Sciences [NCATS]
NIH Chemical Genomics Center [NCGC]
U.S. Environmental Protection Agency [EPA]
National Institutes of Environmental Health Sciences [NIEHS]
National Toxicology Program [NTP]
U.S. Food and Drug Administration [FDA]
Transforming growth factor beta (TGF-beta) superfamily consists of a large number of structurally related dimeric proteins that act as hormones or local mediators in regulating a wide range of biological functions. This superfamily includes TGF-betas themselves, the bone morphogenetic proteins (BMPs) and the activins. These ligands induce oligomerization of serine/threonine receptor kinases and phosphorylate the cytoplasmic signaling molecules of Smad protein family. CellSensor SBE-bla HEK 293T cell line (Life Technologies, Carlsbad, CA), responsive to TGF-beta was used to screen Tox21 10K compound library for identification of agonists/antagonists of the Smad signaling pathway. This cell line contains a beta-lactamase reporter gene under control of the Smad binding element (SBE) stably integrated into HEK 293T cells. Also cytotoxicity of the compounds was tested in parallel by measuring the cell viability using CellTiter-Glo assay system in the same wells.
Tox21 Assay Protocol Summary:
SBE-bla HEK 293T cells were dispensed at 4,000/well in 6 uL of assay medium into black wall/clear-bottom 1536-well plates using a Multidrop Combi (ThermoFisher Scientific, Waltham, MA) dispenser. After the assay plates were incubated at 37 C and 5% CO2 for an overnight, 23 nL of compounds dissolved in DMSO, positive controls or DMSO only was transferred to the assay plate by a Pintool station (Kalypsys, San Diego, CA). The assay plates were incubated at 37 C and 5% CO2 for 5 hr. One uL of LiveBLAzer B/G FRET substrate (Life Technologies) was added using a Flying Reagent Dispenser (FRD, Aurora Discovery, San Diego, CA) and the plates were incubated at room temperature for 2 hr. Fluorescence intensity (405 nm excitation, 460 nm and 530 nm emissions) was measured using an Envision plate reader (PerkinElmer, Shelton, CT). For cytotoxicity read, 4 uL of CellTiter-Glo reagent (Promega Corporation, Madison, WI) was added to each well of the assay plates using FRD. After 30min incubation at room temperature, the luminescence intensity was measured using ViewLux plate reader (PerkinElmer).
(In general: In qHTS, concentration-response curves come from the screen itself.)
Turning to `O=C1CC[C@@H](C(=O)O)N1`, the “activity change, negative = cytotoxicity” value is -11% [at 35.3 µM].

On to `C=CC(=O)O`, for which the “activity change, negative = cytotoxicity” value was -1.13% [at 35.3 µM].

Take `CCOc1ncc(F)c(=O)[nH]1`: the “activity change, negative = cytotoxicity” value was -17.2% [at 35.3 µM].

Turning to `CCN(CC)CC(=O)Nc1c(C)cccc1C(=O)OC`, the “activity change, negative = cytotoxicity” value is -2.38% [at 35.3 µM].

`CCCCCCCC/C=C/C(=O)O`: the “activity change, negative = cytotoxicity” value was 4.62% [at 35.3 µM].

Regarding `CC(C)CC(O)CC(C)C`, the “activity change, negative = cytotoxicity” value is -12.5%.

On to `Cc1cn([C@H]2C[C@H](F)[C@@H](CO)O2)c(=O)[nH]c1=O`, for which the “activity change, negative = cytotoxicity” value was -15.9% [at 35.3 µM].

For `CCCCCCOC(=O)CCCCC`, the “activity change, negative = cytotoxicity” value was 9.34%.

Consider `O=C(O)CNC(=O)c1ccccc1I`, for which the “activity change, negative = cytotoxicity” value was 0.703% [at 35.3 µM].

For `CNS(=O)(=O)c1cc(C(=O)N2CCC(CCN3C4CCC3CC(n3c(C)nc5ccccc53)C4)(c3cccc(F)c3)CC2)c(Cl)cc1F` (stereo not given), the “activity change, negative = cytotoxicity” value is -8.23%.

In the case of `O=c1[nH][nH]c(=O)c2cc([N+](=O)[O-])ccc12`, the “activity change, negative = cytotoxicity” value was 0.427%.

In the case of `CCOC(=O)N1CCC(Nc2ccc(Cl)cc2N)CC1`, the “activity change, negative = cytotoxicity” value is 13% [at 35.3 µM].

Regarding `O=C1NC(=O)c2cccc3cccc1c23`, the “activity change, negative = cytotoxicity” value was 0.881%.

Turning to `Nc1nc2ccc(OC(F)(F)F)cc2s1`, the “activity change, negative = cytotoxicity” value was -4.35% [at 35.3 µM].

As for `O=C(c1ccccc1)c1ccc(O)cc1`, the “activity change, negative = cytotoxicity” value was 0.0991%.

With `CCCCCCCCCCCSCC(=O)O`, the “activity change, negative = cytotoxicity” value was -0.444%.

For `O=C(O)CCS`, the “activity change, negative = cytotoxicity” value was 3.28%.

Consider `Nc1ccc(F)cc1`, for which the “activity change, negative = cytotoxicity” value was 9.07%.

In the case of `Nc1ccc(S(=O)(=O)NCc2ccccc2)cc1`, the “activity change, negative = cytotoxicity” value is 0.165% [at 35.3 µM].

With `CC(CN(CCN(CC(C)OCCO)CC(C)OCCO)CC(C)OCCO)OCCO` (stereo not given), the “activity change, negative = cytotoxicity” value is -4.75%.

`CC(CCc1ccc(O)cc1)NCCc1ccc(O)c(O)c1` (stereo not given): the “activity change, negative = cytotoxicity” value is -5.12% [at 35.3 µM].

On to `Cc1cc(CCCOc2c(C)cc(-c3noc(C(F)(F)F)n3)cc2C)on1`, for which the “activity change, negative = cytotoxicity” value is -24.7% [at 35.3 µM].

As to `CSSc1ccoc1C`, the “activity change, negative = cytotoxicity” value was -1.83%.

Turning to `CCCCCc1ccco1`, the “activity change, negative = cytotoxicity” value was -7.02% [at 35.3 µM].

As for `CCOCCC(=O)OCC`, the “activity change, negative = cytotoxicity” value is 6.3%.

With `CC1=C2[C@@H]([C@H](C)CC[C@H]2/C=C(\C)C(=O)O)[C@H](O)C1`, the “activity change, negative = cytotoxicity” value was -0.366%.

In the case of `CCC(CO)(CO)[N+](=O)[O-]`, the “activity change, negative = cytotoxicity” value is 2.46%.

With `CCCCC[C@H](O)/C=C/[C@H]1[C@H](O)CC(=O)[C@@H]1C/C=C\CCCC(=O)O`, the “activity change, negative = cytotoxicity” value was 8.72% [at 35.3 µM].

In the case of `Cc1cc([N+](=O)[O-])ccc1N`, the “activity change, negative = cytotoxicity” value was -9.94%.

`Cc1ccc2c(c1[N+](=O)[O-])C(=O)c1ccccc1C2=O`: the “activity change, negative = cytotoxicity” value is -5.85% [at 35.3 µM].

Regarding `CCC(=O)OCc1ccc(OC)cc1`, the “activity change, negative = cytotoxicity” value was 8.1%.

As for `CCCCC(CC)COS(=O)(=O)O` (stereo not given), the “activity change, negative = cytotoxicity” value was 5.83%.

In the case of `Cc1ccc(Cl)cc1N`, the “activity change, negative = cytotoxicity” value was 14.5%.

Take `COc1cc(OC)c2ccc(=O)oc2c1`: the “activity change, negative = cytotoxicity” value is 3.1%.

Turning to `CCc1ccc(C)cc1`, the “activity change, negative = cytotoxicity” value is 1.23%.

In the case of `CC(C)(C(=O)c1cccnc1)c1cccnc1`, the “activity change, negative = cytotoxicity” value was 6.91% [at 35.3 µM].

As to `CCO[Si](C)(CCCOCC1CO1)OCC` (stereo not given), the “activity change, negative = cytotoxicity” value was 6.64%.

For the molecule `CCCCCCCCCCCCCCCC(=O)OCC`, the “activity change, negative = cytotoxicity” value was -1.06%.

Consider `Cc1cccc(C)c1NC(=O)c1cc(S(N)(=O)=O)c(Cl)cc1O`, for which the “activity change, negative = cytotoxicity” value is 9.27% [at 35.3 µM].

In the case of `Nc1c(Cl)cc(Cl)cc1[N+](=O)[O-]`, the “activity change, negative = cytotoxicity” value was 0.632%.
